WRN inhibitor: qHTS for Inhibitors of WRN Helicase; Bifunctional 3'-5' exonuclease/ATP-dependent helicase WRN (Homo sapiens), Q14191; WRN helicase unwinding, fluorescent forked duplex, kinetic; Potency, µM (titrated, usually from 114 µM), for the others: at the highest dose activity change, negative = inhibition, actives largely listed as inhibitors; 0.46% of 360,000 active; AID 651768, 2012; also: % is scaled to controls: 0 for no effect and ±100 for the full control effect; nearly all actives have a fitted effect of over 55% in size
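WRN at 20 nM final was preincubated with compound for 15 min at room temperature; reaction started with 100 nM forked duplex oligonucleotide carrying fluorophore and quencher plus 2 mM ATP (final). Unwinding followed kinetically by red fluorescence (ex 525/em 598 nm).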
FEN1 inhibitor: qHTS Assay for the Inhibitors of Human Flap endonuclease 1 (FEN1); Potency, µM (titrated, usually from 114 µM), without a hit: top-dose activity change, negative = inhibition, usual class: inhibitors; AID 588795, 2011; Recombinant FEN1 flap cleavage, fluorescence, 15 min; 0.35% of 390,000 active; also: % is scaled to controls: 0 for no effect and ±100 for the full control effect; nearly all actives have a fitted effect of over 65% in size
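Potency values derive from four-parameter Hill fits of normalized qHTS data. The reaction used 10 nM FEN1 preincubated 15 min at room temperature with compound, then 50 nM DNA substrate, read at 0 and 15 min.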
POLH inh: qHTS for Inhibitors of Polymerase Eta. DNA polymerase eta (Homo sapiens), Q9Y253. recombinant Pol eta, fluorescent DNA replication assay. Potency, µM (titrated, usually from 114 µM), for the others: at the top dose activity change, negative = inhibition, actives largely listed as inhibitors. 1.2% of 390,000 active. AID 588591, 2011; also: % is scaled to controls: 0 for no effect and ±100 for the full control effect
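Pol eta at 10 nM preincubated with compounds 15 min at room temperature; reaction started with fluorescent substrate (50 nM final) and read kinetically at 0 and 10 min.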
Pol beta inh: qHTS Assay for Inhibitors of DNA Polymerase Beta. Pol beta primer extension/strand displacement, fluorescence kinetic. AID 485314, 2010. 1.3% of 340,000 active. Potency, µM (doses to about 114 µM), inactives show at the highest dose activity change, negative = inhibition, actives largely listed as inhibitors. P06746; also: % is scaled to controls: 0 for no effect and ±100 for the full control effect
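Pol beta (10 nM) was preincubated with compound for 15 min at room temperature. The reaction was then started with 50 nM substrate and read immediately and after a further 10 min at room temperature.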
Pol iota inh: qHTS for Inhibitors of Polymerase Iota; DNA polymerase iota (Homo sapiens), Q9UNA4; Pol iota fluorescent replication assay, 10 min; Potency, µM (top dose mostly 115 µM), for inactives: at the highest dose activity, negative = inhibition, actives largely listed as inhibitors; 1% of 390,000 active
Target sequence (Q9UNA4 whole entry, looked up): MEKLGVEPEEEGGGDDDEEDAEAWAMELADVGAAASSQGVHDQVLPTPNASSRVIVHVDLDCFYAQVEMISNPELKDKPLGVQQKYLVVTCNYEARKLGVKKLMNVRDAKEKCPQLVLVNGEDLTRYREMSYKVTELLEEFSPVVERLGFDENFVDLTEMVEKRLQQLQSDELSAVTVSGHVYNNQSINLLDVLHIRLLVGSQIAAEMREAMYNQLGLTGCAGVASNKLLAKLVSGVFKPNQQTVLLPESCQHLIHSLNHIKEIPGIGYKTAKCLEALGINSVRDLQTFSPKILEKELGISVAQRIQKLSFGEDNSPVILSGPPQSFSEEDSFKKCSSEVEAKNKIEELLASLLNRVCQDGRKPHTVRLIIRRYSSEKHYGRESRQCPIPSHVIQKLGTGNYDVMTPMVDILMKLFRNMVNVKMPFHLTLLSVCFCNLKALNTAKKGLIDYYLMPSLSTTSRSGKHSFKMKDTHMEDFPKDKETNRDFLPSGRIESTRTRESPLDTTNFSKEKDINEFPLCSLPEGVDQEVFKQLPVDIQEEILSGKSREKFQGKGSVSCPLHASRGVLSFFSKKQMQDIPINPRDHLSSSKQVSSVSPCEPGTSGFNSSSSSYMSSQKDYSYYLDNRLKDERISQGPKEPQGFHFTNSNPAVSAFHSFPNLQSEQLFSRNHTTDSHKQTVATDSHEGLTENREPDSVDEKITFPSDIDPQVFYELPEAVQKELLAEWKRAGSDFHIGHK
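Pol iota at 10 nM preincubated 15 min with compounds at room temperature; reaction started with fluorescent substrate, 50 nM final. Fluorescence read kinetically at 0 and 10 min; buffer-only wells as negative control.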
POLK inh: qHTS for Inhibitors of Polymerase Kappa. Potency, µM (highest dose often 107 µM), inactives show at the highest dose activity, negative = inhibition, hits mostly inhibitors. purified Pol kappa, fluorescent DNA synthesis assay, 10 min. 0.53% of 400,000 active; also: % is scaled to controls: 0 for no effect and ±100 for the full control effect
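Here, compound and 10 nM enzyme are combined for 15 min at room temperature; adding 50 nM substrate (final) starts DNA synthesis, tracked by fluorescence at 0 and 10 min against buffer-only wells.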
Numbers without * were called inactive; ? = inconclusive; . = no result shown; ! = a repeat was not active; [ ] = another dose, or the depositor's remark. Shown are actives, neighbours in structure and some others; about 2.4% of the full set was active somewhere. Calls follow the shape of the dose curve; as a rule, active = well fitted curve in the direction sought with a large enough effect; inconclusive = small, poorly fitted or top-dose-only effect, or another doubt; inactive = no such curve, though single readings can be large; an effect the other way counts as inactive or inconclusive. Potency is read from the fitted curve at half-maximal effect.

SMILES	WRN inhibitor	FEN1 inhibitor	POLH inh	Pol beta inh	Pol iota inh	POLK inh
CCC(C(=O)C(C)C(O)C(C)CCc1ccc(C)c(O)c1C(=O)O)C1OC(CC)(C2CC[C@@](O)(CC)C(C)O2)CC1C (stereo partly drawn)	.	.	.	.	.	-9.2%[60.1 µM]
O=C1c2cccc3cccc(c23)C(=O)N1CCN1CCN(C(=S)Nc2ccc(F)cc2)CC1	.	.	.	5.0%	.	.
COc1cc(C(=O)ONC(=O)c2ccc(OC(F)F)cc2)cc(OC)c1OC	-11.0%[11.6 µM]	-19.4%	79.4µM*	31.6µM*	?	-24.4%
Oc1c(Br)cc(/C=N/n2c(-c3ccccc3)n[nH]c2=S)c(O)c1Br	?	?	10µM*	87.7%	?	39.8µM*
CC(=O)Nc1ccc(S(=O)(=O)N2CCN(C(=O)C3COc4ccccc4O3)CC2)cc1 (stereo not drawn)	-1.2%	-2.0%	-16.4%	0.4%	106.8%	-11.5%
Oc1cc(NCc2ccc(F)cc2)cc2cccnc12	.	-7.3%	-13.6%	.	76.8%	-5.9%
Cc1nc2nc(C)n(-c3ccccc3)c2s1	-5.9%	-5.5%	14.1µM*	-0.9%	?	-6.2%
CC1=[N+](C)c2ccc3ccccc3c2C1(C)C	25.1µM*	?	-11.9%	1.5%	?	-21.2%
CCOc1cc(C#N)c(NC(=O)Cn2nnc(-c3ccc(C)cc3)n2)cc1OCC	.	-2.9%	-11.0%	13.4%	3.8%	7.2%
COc1ccc(OC)c(C2C(C(=O)Nc3ccc(C)cc3)=C(C)Nc3nnnn32)c1 (stereo not drawn)	.	11.2%	-10.5%	-2.7%	-2.4%	-20.8%[60.1 µM]
C#CCN(Cc1ccc(OC)cc1)S(=O)(=O)C=C	.	-20.4%	.	.	-15.1%	-17.0%
O=C1C(C=Nc2ccccc2O)=C(O)c2ccccc21	-14.8%	1.3%	-10.7%	35.5µM*	7.9%	0.0%
CS(=O)(=O)c1ccc(Cl)c(NC(=O)C2CC(=O)N(Cc3ccco3)C2)c1 (stereo not drawn)	1.5%[11.6 µM]	-0.3%	-25.6%	.	79.4µM*	?
O=C(Nc1ccc(F)cc1F)c1cc2ccc3cccnc3c2[nH]1	.	-10.9%	-9.0%	17.8µM*	?	-41.7%
O=C(Nc1cccc2cccnc12)c1ccc(Br)cc1	.	-26.8%	.	.	-8.5%	-0.8%
COc1cc(-c2nc(C(N)=O)c3c(n2)n(-c2cccc(C)c2)c(=O)n3C)cc(OC)c1OC	.	-0.1%	1.8%	?	12.4%	-8.8%[60.1 µM]
CCn1cc(C(=O)N2CCN(c3cccc(C)c3C)CC2)c2cc(OC)c(OC)cc2c1=O	.	-3.1%	0.3%	16.1%	-100.8%	?
O=C(CCc1nc2sc3c(c2c(=O)[nH]1)CCCC3)Nc1ccccc1Cl	?	-2.0%	?	.	44.7µM*	?
CCCCCCCCCCCC[n+]1ccc(/C=C/c2c[nH]c3ccccc23)c2ccccc21	.	-31.0%	.	.	-17.9%	10.1%
Cc1ccc(NC(=O)CSc2nnc(-c3ccco3)c(-c3ccco3)n2)cc1	39.8µM*	?	11.2µM*	14.1µM*	11.2µM*	39.8µM*
Nc1ncnc2c1ncn2[C@@H]1O[C@H](COP(=O)(O)O)[C@@H](O)[C@@H]1O	.	.	.	.	.	-3.7%[12 µM]
COc1ccc(NC(=O)CSc2nc(-c3ccccc3)nc3cc(=O)[nH]n23)cc1	.	-3.0%	-14.7%	25.1µM*	?	?
O=C(CCc1nc2sc3c(c2c(=O)[nH]1)CCCC3)NCCc1ccc(Cl)cc1	-6.1%	.	-6.3%	.	.	.
Cc1ccc(NC(=O)CN2C(=O)S/C(=C\c3cc(C)n(-c4ccc(C(=O)O)cc4)c3C)C2=O)cc1	-10.5%	?	79.4µM*	79.4µM*	?	-5.1%
O=c1oc2c(O)c(O)cc3c(=O)oc4c(O)c(O)cc1c4c23	.	1.58µM*	0.794µM*	0.159µM*	1.12µM*!	0.794µM*!
SMILES	WRN inhibitor	FEN1 inhibitor	POLH inh	Pol beta inh	Pol iota inh	POLK inh
CCCc1nn2c(=O)cc(COc3cccc(NC(=O)c4ccco4)c3)nc2s1	-7.3%	-5.3%	?	-13.0%	-25.4%	-14.5%
O=C1Cc2cc(S(=O)(=O)N3CCCCC3)ccc2N1	4.5%	-4.2%	-17.2%	4.7%	23.8%	-5.9%
CCCn1nc(C(=O)Nc2ccc(S(=O)(=O)Nc3ncccn3)cc2)c2ccccc2c1=O	-16.3%	14.1%	50.1µM*	1.2%	?	-24.2%
Cc1cc2c(cc3c(SCc4ccccc4Cl)nnc(C)n32)o1	.	-20.4%	-25.1%	5.6%	7.9%	-5.6%
COc1cc(C(c2c(C)[nH][nH]c2=O)c2c(C)[nH][nH]c2=O)cc(OC)c1OC	-9.0%	-8.9%	-17.3%	19.8%	8.91µM*	-5.9%
C#CCOCCOCCOCCNc1nc(N2CCN(C(=O)CCCCCCCCCCNC(=O)[C@H](CCCCN)n3cc(CCO)nn3)CC2)nc(N2CCN(C(=O)CCCCCCCCCCNC(=O)[C@H](CCCCN)n3cc(CCO)nn3)CC2)n1	-9.7%	79.4µM*	?	.	13.8%	-14.7%
COc1cc2c(C(=O)N3CCN(c4cccc(C(F)(F)F)c4)CC3)cn(CC(C)C)c(=O)c2cc1OC	.	-23.2%	-20.9%	-5.5%	89.1µM*	-12.6%[60.1 µM]
O=C(O)c1cccc(CN2C(=O)S/C(=C/c3ccccc3[N+](=O)[O-])C2=O)c1	-11.7%	-16.7%	79.4µM*	28.2%	20µM*	-25.0%
O=C(Cc1cccs1)N/N=C/C=C\c1ccco1	?	-1.1%	50.1µM*	?	?	?
CCOCCCNC(=O)C(c1ccc(C)cc1)N(Cc1ccc2c(c1)OCO2)C(=O)c1ccc(NC(C)=O)cc1 (stereo not drawn)	.	-19.5%	-4.1%	20.4%	36.5%	3.3%
COc1cc(/C=N/NC(=O)Cc2nnc(NC(=O)c3ccccc3)s2)ccc1O	-24.4%	-12.1%	-18.5%	?	44.8%	-3.0%
CCc1c(-c2ccccc2)nc2ccccc2c1C(=O)NCc1ccc(C)cc1	.	-21.6%	-14.5%	3.4%	-5.3%	-7.6%[60.1 µM]
CCOc1ccccc1NC(=O)c1cc2cc(C)ccc2n1C	.	14.7%	-29.1%	-22.4%	33.2%	-4.3%
O=C1CCCN2N=C(SCC(=O)Nc3nc4ccccc4s3)SC2=N1	-12.5%	-4.7%	-17.3%	?	-24.3%	-21.8%
Cc1[nH]c(=O)c(C(=O)/C=C/c2ccccc2F)c2c1CCCC2	-7.7%	-4.2%	?	-0.9%	17.8µM*	-8.9%
CC1(C(=O)O)CCC2(C)CCC3(C)C(=CC(=O)C4C5(C)CCC(O)C(C)(C)C5CCC43C)C2C1 (stereo not drawn)	.	.	.	.	.	2.1%[19.4 µM]
COc1cc(NS(=O)(=O)c2ccc(NC(=S)NC(=O)c3sc4ccccc4c3Cl)cc2)ncn1	?	?	25.1µM*	-22.9%	?	-13.5%

Bioassay records deposited in PubChem BioAssay by National Center for Advancing Translational Sciences (NCATS).
